Test results as given in the supplement of paper PMC12067093, “Discovery and optimisation of a covalent ligand for TRIM25 and its application to targeted protein ubiquitination” (Chemical Science, 2025).
About 21,000 targets were measured; listed, in parts, are those with the largest changes and a random draw of the rest.

Compound: Cc1cc(ccc1-c1ccccc1)C(=O)N1CCCN(CC1)C(=O)CCl [compound 10]
Assay: probe-labelled cysteine peptide fold change vs DMSO (competition) (log2 fold change); higher = less target engagement (more negative = stronger competition)
Settings: THP-1, incubation time: 4 h
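Further: competitive profiling in live THP-1 cells: cysteine peptides tagged with an iodoacetamide desthiobiotin (IA-DTB) probe, intensity after compound treatment relative to DMSO-treated cells.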

## EEFSEC_P57772_442_LDADIHTNTCR (UniProt P57772)
10 µM
  probe-labelled cysteine peptide fold change: -0.204
50 µM
  probe-labelled cysteine peptide fold change: -1.14

## FDFT1_P37268_6_CLGHPEEFYNLVR (UniProt P37268)
10 µM
  probe-labelled cysteine peptide fold change: -0.238
50 µM
  probe-labelled cysteine peptide fold change: -0.749

## EEF1A1_P68104_31_CGGIDKR<|>EEF1A2_Q5VTE0_31_CGGIDKR (UniProt Q5VTE0+P68104)
10 µM
  probe-labelled cysteine peptide fold change: -1.04
50 µM
  probe-labelled cysteine peptide fold change: -1.79

## EFNB1_P98172_89+101_LYLVRPEQAAACSTVLDPNVLVTCNRPEQEIR (UniProt P98172)
10 µM
  probe-labelled cysteine peptide fold change: -0.388
50 µM
  probe-labelled cysteine peptide fold change: -0.49

## FAM120B_Q96EK7_547_LEALMCTNPEIK (UniProt Q96EK7)
10 µM
  probe-labelled cysteine peptide fold change: -0.253
50 µM
  probe-labelled cysteine peptide fold change: 0.187

## DYNC1H1_Q14204_1888_CYLTMTQALEAR (UniProt Q14204)
10 µM
  probe-labelled cysteine peptide fold change: -0.0386
50 µM
  probe-labelled cysteine peptide fold change: -0.161

## FAM76B_Q5HYJ3_73_PCQYCNIIAAFIGTK (UniProt Q5HYJ3)
10 µM
  probe-labelled cysteine peptide fold change: -0.188
50 µM
  probe-labelled cysteine peptide fold change: 0.0361

## FGD3_Q5JSP0_184_LHLLDQVFCTR (UniProt Q5JSP0)
10 µM
  probe-labelled cysteine peptide fold change: 0.0176
50 µM
  probe-labelled cysteine peptide fold change: 0.345

## ERMP1_Q7Z2K6_737_AHCEENAPLCGFPWYLPVHFLIR (UniProt Q7Z2K6)
10 µM
  probe-labelled cysteine peptide fold change: -0.0124
50 µM
  probe-labelled cysteine peptide fold change: 0.222

## ELAVL1_Q15717_13_SNGYEDHMAEDCR (UniProt Q15717)
10 µM
  probe-labelled cysteine peptide fold change: 0.863
50 µM
  probe-labelled cysteine peptide fold change: 1.62

## FAM118A_Q9NWS6_113_TGDAKPSFFQDCLMEVFDDLEQHIR (UniProt Q9NWS6)
10 µM
  probe-labelled cysteine peptide fold change: 0.174
50 µM
  probe-labelled cysteine peptide fold change: -0.519

## ERCC5_P28715_550_NETHAEVLEQQNELCPYESK (UniProt P28715)
10 µM
  probe-labelled cysteine peptide fold change: -0.452
50 µM
  probe-labelled cysteine peptide fold change: -0.364

## EXOSC10_Q01780_327_SFLGLTCLMQISTR (UniProt Q01780)
UniProt Q01780, sequence (Q01780 whole entry, looked up): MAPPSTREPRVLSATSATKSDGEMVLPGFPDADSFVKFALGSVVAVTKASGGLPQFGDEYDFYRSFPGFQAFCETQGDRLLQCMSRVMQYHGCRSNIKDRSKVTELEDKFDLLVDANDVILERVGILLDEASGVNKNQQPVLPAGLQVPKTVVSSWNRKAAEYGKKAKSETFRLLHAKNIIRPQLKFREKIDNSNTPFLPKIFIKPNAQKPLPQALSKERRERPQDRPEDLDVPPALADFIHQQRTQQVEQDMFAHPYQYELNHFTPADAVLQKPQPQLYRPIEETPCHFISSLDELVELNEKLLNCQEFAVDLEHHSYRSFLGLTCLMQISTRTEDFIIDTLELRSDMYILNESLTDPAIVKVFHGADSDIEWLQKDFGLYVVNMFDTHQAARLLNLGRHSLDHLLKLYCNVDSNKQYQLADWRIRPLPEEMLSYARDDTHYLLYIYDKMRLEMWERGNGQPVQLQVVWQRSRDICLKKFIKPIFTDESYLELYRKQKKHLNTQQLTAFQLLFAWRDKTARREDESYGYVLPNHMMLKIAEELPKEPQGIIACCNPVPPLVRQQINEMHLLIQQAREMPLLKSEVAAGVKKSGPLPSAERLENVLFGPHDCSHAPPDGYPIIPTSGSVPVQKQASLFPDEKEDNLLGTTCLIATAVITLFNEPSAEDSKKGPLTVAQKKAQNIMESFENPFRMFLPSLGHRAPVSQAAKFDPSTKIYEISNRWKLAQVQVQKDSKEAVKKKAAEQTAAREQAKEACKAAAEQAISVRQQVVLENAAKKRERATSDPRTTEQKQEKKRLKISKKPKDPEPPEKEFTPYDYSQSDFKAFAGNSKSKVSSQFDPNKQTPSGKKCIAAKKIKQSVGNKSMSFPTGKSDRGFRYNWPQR
10 µM
  probe-labelled cysteine peptide fold change: 0.419
50 µM
  probe-labelled cysteine peptide fold change: 0.333

## EIF2S1_P05198_98_VSPEEAIKCEDK (UniProt P05198)
UniProt P05198, sequence (P05198 whole entry, looked up): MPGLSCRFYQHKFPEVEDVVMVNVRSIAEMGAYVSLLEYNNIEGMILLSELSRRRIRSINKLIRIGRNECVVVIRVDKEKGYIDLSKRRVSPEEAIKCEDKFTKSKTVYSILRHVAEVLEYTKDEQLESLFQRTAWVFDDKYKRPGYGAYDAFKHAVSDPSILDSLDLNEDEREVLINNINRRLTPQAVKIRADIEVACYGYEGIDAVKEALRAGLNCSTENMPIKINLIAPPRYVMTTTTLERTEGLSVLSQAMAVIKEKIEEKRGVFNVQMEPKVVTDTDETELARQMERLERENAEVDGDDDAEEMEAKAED
10 µM
  probe-labelled cysteine peptide fold change: -0.267
50 µM
  probe-labelled cysteine peptide fold change: -1.12

## EPRS_P07814_1076_KLGVENCYFPMFVSQSALEK (UniProt P07814)
10 µM
  probe-labelled cysteine peptide fold change: 0.288
50 µM
  probe-labelled cysteine peptide fold change: 0.373

## EPRS_P07814_350_IDMSSNNGCMRDPTLYR (UniProt P07814)
10 µM
  probe-labelled cysteine peptide fold change: -0.0274
50 µM
  probe-labelled cysteine peptide fold change: -0.367

## EML4_Q9HC35_638_LVDEPGHCADFHPSGTVVAIGTHSGR (UniProt Q9HC35)
UniProt Q9HC35, sequence (Q9HC35 whole entry, looked up): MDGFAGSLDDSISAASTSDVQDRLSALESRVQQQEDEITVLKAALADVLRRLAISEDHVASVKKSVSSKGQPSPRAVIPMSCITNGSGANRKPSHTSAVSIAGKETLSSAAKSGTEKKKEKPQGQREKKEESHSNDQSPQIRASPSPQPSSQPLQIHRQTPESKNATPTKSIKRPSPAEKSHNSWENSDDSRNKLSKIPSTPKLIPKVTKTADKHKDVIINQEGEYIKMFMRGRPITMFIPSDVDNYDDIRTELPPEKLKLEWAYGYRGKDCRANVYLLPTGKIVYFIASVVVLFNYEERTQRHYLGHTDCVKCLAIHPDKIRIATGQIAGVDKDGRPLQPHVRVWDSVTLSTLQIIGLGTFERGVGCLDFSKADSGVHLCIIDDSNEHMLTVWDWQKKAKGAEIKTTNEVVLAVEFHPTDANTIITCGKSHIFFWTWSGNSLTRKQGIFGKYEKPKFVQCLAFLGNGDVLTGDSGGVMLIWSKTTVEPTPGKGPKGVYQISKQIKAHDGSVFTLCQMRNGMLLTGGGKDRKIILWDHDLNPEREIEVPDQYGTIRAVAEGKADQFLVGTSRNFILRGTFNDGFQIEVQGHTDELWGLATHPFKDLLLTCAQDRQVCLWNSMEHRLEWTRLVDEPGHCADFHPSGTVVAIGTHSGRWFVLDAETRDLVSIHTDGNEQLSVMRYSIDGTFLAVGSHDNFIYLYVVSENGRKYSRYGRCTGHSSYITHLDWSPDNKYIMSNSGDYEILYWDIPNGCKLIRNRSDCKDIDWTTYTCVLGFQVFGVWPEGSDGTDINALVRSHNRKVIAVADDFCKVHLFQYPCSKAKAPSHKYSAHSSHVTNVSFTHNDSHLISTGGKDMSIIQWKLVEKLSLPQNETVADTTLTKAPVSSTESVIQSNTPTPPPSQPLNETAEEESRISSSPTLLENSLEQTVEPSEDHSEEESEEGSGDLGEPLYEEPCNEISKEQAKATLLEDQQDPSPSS
10 µM
  probe-labelled cysteine peptide fold change: 0.109
50 µM
  probe-labelled cysteine peptide fold change: 0.328

## DOCK10_Q96BY6_1310_TDNCEK (UniProt Q96BY6)
10 µM
  probe-labelled cysteine peptide fold change: -0.105
50 µM
  probe-labelled cysteine peptide fold change: -0.108

## FAM102B_Q5T8I3_254_RNTSVGSTSTGVESILEPCDEIEQK (UniProt Q5T8I3)
10 µM
  probe-labelled cysteine peptide fold change: -0.237
50 µM
  probe-labelled cysteine peptide fold change: 0.149

## ERLEC1_Q96DZ1_126_IESYWTYEVCHGK (UniProt Q96DZ1)
UniProt Q96DZ1, sequence (Q96DZ1 whole entry, looked up): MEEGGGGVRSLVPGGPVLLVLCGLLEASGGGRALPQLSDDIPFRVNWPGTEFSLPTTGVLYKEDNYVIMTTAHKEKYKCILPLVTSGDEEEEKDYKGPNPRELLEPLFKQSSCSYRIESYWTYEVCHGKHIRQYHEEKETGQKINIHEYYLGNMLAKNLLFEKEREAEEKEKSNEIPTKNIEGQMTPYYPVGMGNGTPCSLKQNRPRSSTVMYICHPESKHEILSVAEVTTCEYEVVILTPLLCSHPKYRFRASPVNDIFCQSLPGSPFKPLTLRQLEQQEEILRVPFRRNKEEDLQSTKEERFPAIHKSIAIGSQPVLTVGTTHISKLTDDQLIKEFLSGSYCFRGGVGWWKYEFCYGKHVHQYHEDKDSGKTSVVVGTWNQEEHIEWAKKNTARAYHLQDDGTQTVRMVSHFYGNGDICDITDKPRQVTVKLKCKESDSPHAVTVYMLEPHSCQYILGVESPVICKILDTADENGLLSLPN
10 µM
  probe-labelled cysteine peptide fold change: 0.192
50 µM
  probe-labelled cysteine peptide fold change: 0.0829

## DTX3L_Q8TDB6_219_DSCISPSEPETK (UniProt Q8TDB6)
10 µM
  probe-labelled cysteine peptide fold change: -0.446
50 µM
  probe-labelled cysteine peptide fold change: -0.672

## EIF2S3_P41091_96+101_LDDPSCPRPECYR (UniProt P41091)
10 µM
  probe-labelled cysteine peptide fold change: -0.389
50 µM
  probe-labelled cysteine peptide fold change: -0.339

## DSCR3_O14972_219+221_VETCGCAEGYAR (UniProt O14972)
10 µM
  probe-labelled cysteine peptide fold change: -0.345
50 µM
  probe-labelled cysteine peptide fold change: -2.51

## FAM120A_Q9NZB2_919_VAAASGHCGAFSGSDSSR (UniProt Q9NZB2)
UniProt Q9NZB2, sequence (Q9NZB2 whole entry, looked up): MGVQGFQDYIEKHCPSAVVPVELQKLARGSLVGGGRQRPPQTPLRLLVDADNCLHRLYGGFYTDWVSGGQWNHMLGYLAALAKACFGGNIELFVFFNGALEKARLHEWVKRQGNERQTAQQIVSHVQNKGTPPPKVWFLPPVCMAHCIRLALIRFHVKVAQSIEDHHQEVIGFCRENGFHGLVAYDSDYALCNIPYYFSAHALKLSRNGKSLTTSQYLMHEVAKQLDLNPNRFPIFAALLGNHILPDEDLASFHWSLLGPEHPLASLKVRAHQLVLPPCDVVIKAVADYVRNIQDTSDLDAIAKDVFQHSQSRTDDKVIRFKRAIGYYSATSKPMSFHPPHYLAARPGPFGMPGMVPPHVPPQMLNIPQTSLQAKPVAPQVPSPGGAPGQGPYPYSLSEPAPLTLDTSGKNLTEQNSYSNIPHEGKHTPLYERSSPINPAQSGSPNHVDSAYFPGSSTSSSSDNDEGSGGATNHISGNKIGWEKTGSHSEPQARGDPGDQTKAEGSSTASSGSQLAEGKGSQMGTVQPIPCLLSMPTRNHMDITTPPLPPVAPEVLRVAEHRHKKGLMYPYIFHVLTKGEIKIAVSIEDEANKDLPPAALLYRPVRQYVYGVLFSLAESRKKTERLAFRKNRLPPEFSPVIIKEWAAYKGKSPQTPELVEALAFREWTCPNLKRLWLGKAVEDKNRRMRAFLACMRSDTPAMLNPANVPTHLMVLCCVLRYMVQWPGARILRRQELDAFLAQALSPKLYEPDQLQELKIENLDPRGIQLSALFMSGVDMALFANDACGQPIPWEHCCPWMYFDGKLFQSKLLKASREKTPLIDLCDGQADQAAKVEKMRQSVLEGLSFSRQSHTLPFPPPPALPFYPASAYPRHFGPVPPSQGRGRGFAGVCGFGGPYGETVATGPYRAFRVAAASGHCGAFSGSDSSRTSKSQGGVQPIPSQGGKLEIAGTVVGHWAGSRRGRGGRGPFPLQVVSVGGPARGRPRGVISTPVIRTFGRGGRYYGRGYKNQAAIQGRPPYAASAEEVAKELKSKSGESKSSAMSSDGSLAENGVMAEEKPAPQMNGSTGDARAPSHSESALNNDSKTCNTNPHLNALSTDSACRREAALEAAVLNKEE
10 µM
  probe-labelled cysteine peptide fold change: -0.383
50 µM
  probe-labelled cysteine peptide fold change: -0.344

## FAM208A_Q9UK61_318_HVCPYAVVSFTYK (UniProt Q9UK61)
10 µM
  probe-labelled cysteine peptide fold change: -0.201
50 µM
  probe-labelled cysteine peptide fold change: -0.698

## EPRS_P07814_92+105_LSSCDSFTSTINELNHCLSLR (UniProt P07814)
10 µM
  probe-labelled cysteine peptide fold change: 0.0532
50 µM
  probe-labelled cysteine peptide fold change: -0.00186

## EZH2_Q15910_324_NTETALDNKPCGPQCYQHLEGAK (UniProt Q15910)
UniProt Q15910, sequence (Q15910 whole entry, looked up): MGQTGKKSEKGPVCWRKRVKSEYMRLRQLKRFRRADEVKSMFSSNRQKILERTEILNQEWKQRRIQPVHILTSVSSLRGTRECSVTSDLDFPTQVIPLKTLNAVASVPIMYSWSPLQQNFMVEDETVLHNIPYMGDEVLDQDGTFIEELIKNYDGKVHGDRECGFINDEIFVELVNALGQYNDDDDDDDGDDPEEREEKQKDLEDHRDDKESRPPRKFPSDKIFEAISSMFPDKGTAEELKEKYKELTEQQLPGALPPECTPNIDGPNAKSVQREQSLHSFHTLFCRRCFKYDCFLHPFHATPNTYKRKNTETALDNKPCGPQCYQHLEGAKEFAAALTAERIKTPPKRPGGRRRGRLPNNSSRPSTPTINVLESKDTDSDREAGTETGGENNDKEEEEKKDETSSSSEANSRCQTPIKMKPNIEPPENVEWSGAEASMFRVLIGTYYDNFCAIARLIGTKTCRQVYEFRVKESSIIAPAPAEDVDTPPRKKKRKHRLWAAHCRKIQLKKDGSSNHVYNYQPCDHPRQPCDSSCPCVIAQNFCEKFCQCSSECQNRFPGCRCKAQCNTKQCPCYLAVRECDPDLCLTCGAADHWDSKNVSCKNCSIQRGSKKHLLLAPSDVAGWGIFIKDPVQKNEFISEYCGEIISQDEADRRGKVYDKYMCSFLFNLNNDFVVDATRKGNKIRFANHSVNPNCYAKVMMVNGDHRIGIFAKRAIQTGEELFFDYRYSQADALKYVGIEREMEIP
10 µM
  probe-labelled cysteine peptide fold change: 0.251
50 µM
  probe-labelled cysteine peptide fold change: -0.196

## EXOSC6_Q5RKV6_117_APPGGCEERELALALQEALEPAVR (UniProt Q5RKV6)
10 µM
  probe-labelled cysteine peptide fold change: -0.5
50 µM
  probe-labelled cysteine peptide fold change: -1.49

## DSTN_P60981_12_ASGVQVADEVCR (UniProt P60981)
UniProt P60981, sequence (P60981 whole entry, looked up): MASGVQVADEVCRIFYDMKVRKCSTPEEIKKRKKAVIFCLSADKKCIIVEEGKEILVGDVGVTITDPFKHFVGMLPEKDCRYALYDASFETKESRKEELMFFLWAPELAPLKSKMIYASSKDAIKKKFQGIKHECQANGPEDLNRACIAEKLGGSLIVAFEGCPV
10 µM
  probe-labelled cysteine peptide fold change: 0.0942
50 µM
  probe-labelled cysteine peptide fold change: 0.212

## ERCC4_Q92889_803_ILWCPSPHATAELFEELK (UniProt Q92889)
10 µM
  probe-labelled cysteine peptide fold change: -0.169
50 µM
  probe-labelled cysteine peptide fold change: 0.181

## EIF2B1_Q14232_218_IGTNQMAVCAK (UniProt Q14232)
UniProt Q14232, sequence (Q14232 whole entry, looked up): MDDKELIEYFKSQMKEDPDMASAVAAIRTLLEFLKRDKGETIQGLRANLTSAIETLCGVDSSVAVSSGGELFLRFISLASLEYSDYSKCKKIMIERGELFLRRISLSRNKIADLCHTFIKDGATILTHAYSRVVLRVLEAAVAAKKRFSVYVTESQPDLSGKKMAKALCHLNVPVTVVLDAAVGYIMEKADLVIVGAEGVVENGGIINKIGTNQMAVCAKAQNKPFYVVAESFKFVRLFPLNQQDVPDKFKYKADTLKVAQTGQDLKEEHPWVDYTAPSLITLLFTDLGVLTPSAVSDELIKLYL
10 µM
  probe-labelled cysteine peptide fold change: -0.148
50 µM
  probe-labelled cysteine peptide fold change: -0.133

## EPRS_P07814_660_NSKHEELMLGDPCLK (UniProt P07814)
10 µM
  probe-labelled cysteine peptide fold change: -0.334
50 µM
  probe-labelled cysteine peptide fold change: -1.37

## EML2_O95834_110_CLAIHPDMVTIATGQVAGTTK (UniProt O95834)
10 µM
  probe-labelled cysteine peptide fold change: -0.0841
50 µM
  probe-labelled cysteine peptide fold change: 0.0588

## ELP4_Q96EB1_412_LGPGCGMMAGGK (UniProt Q96EB1)
10 µM
  probe-labelled cysteine peptide fold change: -0.372
50 µM
  probe-labelled cysteine peptide fold change: -1.07

## DPH5_Q9H2P9_120_VIHNASIMNAVGCCGLQLYK (UniProt Q9H2P9)
10 µM
  probe-labelled cysteine peptide fold change: 0.0911
50 µM
  probe-labelled cysteine peptide fold change: 0.264

## EEF1A2_Q05639_411_SGDAAIVEMVPGKPMCVESFSQYPPLGR (UniProt Q05639)
10 µM
  probe-labelled cysteine peptide fold change: -0.261
50 µM
  probe-labelled cysteine peptide fold change: -0.239
